# From PubChem BioAssay AID1645838 (ICCB-Longwood Screening Facility, Harvard Medical School, 2021)
# The whole screen tested about 2,000 compounds, of which about 100 (5%) were called active. No stated cut-off is given here; in the data, active means z-score above about 2; inactive means the rest. The full list was thinned out, with actives kept by preference. Residues, ends and D or L forms follow the SMILES beside them. *: point of attachment. Cbz = O=C(OCc1ccccc1)*
# Experiment: supercomplex reporter luminescence per Hoechst cell count – Hoechst nuclei count (AID 1645838);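 further: control cybrid cells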;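 on z-score: higher means more mitochondrial supercomplex formation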
# Settings: Cells, luminescence/Hoechst cell count ratio; for z-score: stronger effect = higher value; for cell count: measured here: cell number, Hoechst nuclei count
# [1] = library stock concentration (final well concentration not given) 80 uM
# [2] = library stock concentration (final well concentration not given) 400 uM
# [3] = library stock concentration (final well concentration not given) 2 mM
# [4] = library stock concentration (final well concentration not given) 10 mM
# [5] = library stock concentration (final well concentration not given) 46 uM
# [6] = library stock concentration (final well concentration not given) 278 uM
# [7] = library stock concentration (final well concentration not given) 1.67 mM
smiles,measurement,setting,value
COc1ccc(C2(O)CCC(N3CCC(NC(=O)CNC(=O)c4cccc(C(F)(F)F)c4)C3)CC2)cn1 (stereo not given),z-score,[1],0.226 (inactive)
same,z-score,[2],0.00991 (inactive)
same,z-score,[3],-0.208 (inactive)
same,z-score,[4],-0.124 (inactive)
same,cell count,[1],5820
same,cell count,[2],5470
same,cell count,[3],6300
same,cell count,[4],5360
CC(C)CC(C=O)NC(=O)C(CC(C)C)NC(=O)C(CC(C)C)NC(=O)OCc1ccccc1 (stereo not drawn) (Cbz-Leu-Leu-Leu-aldehyde; configuration not given here),outcome,library stock 1.67 mM,inactive; censored for cell count
same,outcome,library stock 10 mM,inactive; censored for cell count
same,z-score,[5],-0.417 (inactive)
same,z-score,[6],-0.122 (inactive)
same,cell count,[5],6590
same,cell count,[6],5640
Cc1cc(N2CCOCC2)cc2[nH]c(-c3c(NCC(O)c4cccc(Cl)c4)cc[nH]c3=O)nc12 (stereo not given),z-score,[1],0.23 (inactive)
same,z-score,[2],0.0421 (inactive)
same,z-score,[3],0.963 (inactive)
same,z-score,[4],5.5 (active)
same,cell count,[1],5280
same,cell count,[2],5710
same,cell count,[3],4590
same,cell count,[4],1770
CCCCC[C@H](O)/C=C/[C@H]1[C@H](O)CC(=O)[C@@H]1C/C=C/CCCC(=O)O,z-score,,0.327 (inactive)
same,cell count,,4880
CC(C)=CCC/C(C)=C/CC/C(C)=C/CC[C@]1(C)CCc2c(C)c(O)c(C)c(C)c2O1,z-score,,-0.823 (inactive)
same,cell count,,5060
NS(=O)(=O)OCC1CC(n2ccc3c(NC4CCc5ccccc54)ncnc32)CC1O (stereo not given),outcome,library stock 1.67 mM,inactive; censored for cell count
same,outcome,library stock 10 mM,inactive; censored for cell count
same,z-score,[5],1.02 (inactive)
same,z-score,[6],4.89 (active)
same,cell count,[5],5390
same,cell count,[6],2380
CCCCC[C@H](O)/C=C/[C@H]1CC[C@@H](O)[C@@H]1C/C=C\CCCC(=O)O,z-score,,-0.672 (inactive)
same,cell count,,5720
NCc1cccc2ccncc12,z-score,,-0.00644 (inactive)
same,cell count,,5160
CCCCC/C=C/C=C1/C=CC(=O)[C@@H]1CCCCCCC(=O)O,z-score,,-0.804 (inactive)
same,cell count,,5740
CN1c2ccc([N+](=O)[O-])cc2N=C(c2ccc(C(=O)O)cc2)c2cc3c(cc21)C(C)(C)CCC3(C)C,z-score,[5],-0.143 (inactive)
same,z-score,[6],-0.194 (inactive)
same,z-score,[7],-0.234 (inactive)
same,z-score,[4],-0.264 (inactive)
same,cell count,[5],5860
same,cell count,[6],5990
same,cell count,[7],5440
same,cell count,[4],4270
O=C(O)c1ccc2nc(-c3cc(Cl)cc(Cl)c3)oc2c1,z-score,[5],0.415 (inactive)
same,z-score,[6],0.328 (inactive)
same,z-score,[7],0.106 (inactive)
same,z-score,[4],0.34 (inactive)
same,cell count,[5],6810
same,cell count,[6],6930
same,cell count,[7],7500
same,cell count,[4],7380
O=C(O)c1cc2ccccc2c(Cc2c(O)c(C(=O)O)cc3ccccc23)c1O,z-score,[1],-0.00825 (inactive)
same,z-score,[2],0.355 (inactive)
same,z-score,[3],0.379 (inactive)
same,z-score,[4],0.06 (inactive)
same,cell count,[1],4700
same,cell count,[2],4390
same,cell count,[3],4510
same,cell count,[4],4530
Nc1ccc(O)c(C(=O)O)c1,z-score,,-0.67 (inactive)
same,cell count,,5710
O=C(O)c1cc(O)c2ccccc2c1O,z-score,[5],0.31 (inactive)
same,z-score,[6],1.17 (inactive)
same,z-score,[7],0.601 (inactive)
same,z-score,[4],2.64 (active)
same,cell count,[5],6560
same,cell count,[6],6080
same,cell count,[7],6240
same,cell count,[4],3940
C=C1C[C@H](O)[C@H](C/C=C\CCCC(=O)O)[C@H]1/C=C/[C@@H](O)CCCCC,z-score,,-0.218 (inactive)
same,cell count,,5720
CC(C)c1ccccc1S(=O)(=O)c1cc(N)c2ncccc2c1[N+](=O)[O-],z-score,[5],-0.201 (inactive)
same,z-score,[6],0.537 (inactive)
same,z-score,[7],0.241 (inactive)
same,z-score,[4],2.73 (active)
same,cell count,[5],6190
same,cell count,[6],6010
same,cell count,[7],6020
same,cell count,[4],4420
CC(C)(O)c1ccccc1CCC(SCC1(CC(=O)O)CC1)c1cccc(C=Cc2ccc3ccc(Cl)cc3n2)c1 (stereo not given),z-score,[1],0.0351 (inactive)
same,z-score,[2],-0.104 (inactive)
same,z-score,[3],-0.0351 (inactive)
same,z-score,[4],-0.342 (inactive)
same,cell count,[1],5230
same,cell count,[2],5680
same,cell count,[3],5330
same,cell count,[4],4770
CCCCC[C@H](O)/C=C/[C@H]1[C@H](O)CC(=O)[C@H]1C/C=C\CCCC(=O)OC(C)C,z-score,,0.469 (inactive)
same,cell count,,4980
CCCNC(=O)C1OC1C(=O)N[C@@H](C(=O)N1CCCC1C(=O)O)C(C)CC (stereo not given in full),z-score,[1],-0.18 (inactive)
same,z-score,[2],0.0728 (inactive)
same,z-score,[3],-0.0724 (inactive)
same,z-score,[4],-0.194 (inactive)
same,cell count,[1],4940
same,cell count,[2],4970
same,cell count,[3],4760
same,cell count,[4],5370
O=c1c(-c2ccc(O)cc2)coc2cc(O)cc(O)c12,z-score,,0.997 (inactive)
same,z-score,[5],0.276 (inactive)
same,z-score,[6],-0.193 (inactive)
same,z-score,[7],0.316 (inactive)
same,z-score,[4],2.63 (active)
same,cell count,,5200
same,cell count,[5],6440
same,cell count,[6],6300
same,cell count,[7],6710
same,cell count,[4],5450
O=c1c(-c2ccc(O)c(O)c2)coc2cc(O)ccc12,z-score,[5],-0.245 (inactive)
same,z-score,[6],-0.0571 (inactive)
same,z-score,[7],-0.19 (inactive)
same,z-score,[4],0.665 (inactive)
same,cell count,[5],6940
same,cell count,[6],6400
same,cell count,[7],6560
same,cell count,[4],5440
O=c1c(-c2ccc(O)cc2)coc2cc(O)ccc12,z-score,,0.504 (inactive)
same,cell count,,5430
O=C(Oc1nsnc1N1CCCCC1)N1CCOCC1,z-score,[1],0.263 (inactive)
same,z-score,[2],0.6 (inactive)
same,z-score,[3],0.737 (inactive)
same,z-score,[4],1.45 (inactive)
same,cell count,[1],4950
same,cell count,[2],4960
same,cell count,[3],4530
same,cell count,[4],4260
CCCCCCCCCCCCCCC(F)C(=O)O (stereo not given),z-score,,-0.112 (inactive)
same,cell count,,5870
CC(C)CCOc1ccc(N)cc1,z-score,,-0.619 (inactive)
same,cell count,,5370
N=C(N)c1ccc2cc(OC(=O)c3ccc(N=C(N)N)cc3)ccc2c1,z-score,[5],0.0192 (inactive)
same,z-score,[6],0.31 (inactive)
same,z-score,[7],-0.356 (inactive)
same,z-score,[4],-0.0213 (inactive)
same,cell count,[5],6960
same,cell count,[6],6430
same,cell count,[7],7070
same,cell count,[4],6560
COc1cc(Nc2ncc3c(n2)-c2ccc(Cl)cc2C(c2c(F)cccc2OC)=NC3)ccc1C(=O)O,outcome,library stock 1.67 mM,inactive; censored for cell count
same,outcome,library stock 10 mM,inactive; censored for cell count
same,z-score,[5],-0.133 (inactive)
same,z-score,[6],1.85 (inactive)
same,cell count,[5],5510
same,cell count,[6],2620
O=C(O)c1ccc(Nc2ncc3c(n2)-c2ccc(Cl)cc2C(c2c(F)cccc2F)=NC3)cc1,outcome,library stock 10 mM,inactive; censored for cell count
same,z-score,[1],-0.747 (inactive)
same,z-score,[2],-0.464 (inactive)
same,z-score,[3],-0.071 (inactive)
same,cell count,[1],4990
same,cell count,[2],4350
same,cell count,[3],3530
Cc1cnc(Nc2ccc(F)cc2Cl)nc1-c1c[nH]c(C(=O)NC(CO)c2cccc(Cl)c2)c1 (stereo not given),outcome,library stock 10 mM,inactive; censored for cell count
same,z-score,[5],-0.208 (inactive)
same,z-score,[6],-0.12 (inactive)
same,z-score,[7],2.01 (active)
same,cell count,[5],6210
same,cell count,[6],6120
same,cell count,[7],3060
